Experimental data from PubChem BioAssay AID1159580 (chemical genetic matrix, 2015).
In all, about 5,500 compounds went through this assay and about 2,000 (36%) were called active. Another 18% or so got no clear call; they are omitted. Cut-off read from the data, not from the text of the source: active = normalized growth mostly below about 0.91 (no sharp cut-off); inconclusive = no clear call, values can overlap the other calls; inactive = mostly above about 0.92. Some of the results follow.

Test: chemical genetic growth profiling, strain panel (AID 1159580);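 note: tested at 20 µM; growth read once vehicle control cultures reached saturation at 30 °C; 1 = growth at the plate median or of vehicle wells; lower values mean less growth of the strain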
Conditions: growth OD

Measured: normalized growth

O=C(O)C1=C[C@@H](O)[C@@H](O)[C@H](O)C1
inactive: S. cerevisiae deletion strains, locus YJR043C, strain POL32, hits give low values 1.02 | S. cerevisiae deletion strains, locus YJR066W, strain TOR1, hits give low values 0.928 | S. cerevisiae deletion strains, locus YJR075W, strain HOC1, hits give low values 1.01 | S. cerevisiae deletion strains, locus YKL009W, strain mrt4, hits give low values 1 | S. cerevisiae deletion strains, locus YKL068W, hits give low values 1 | S. cerevisiae deletion strains, locus YKL085W, strain MDH1 (second series), hits give low values 1.01 | S. cerevisiae deletion strains, locus YKL085W, strain MDH1, hits give low values 1.01 | S. cerevisiae deletion strains, locus YKL160W, strain elf1, hits give low values 0.987 | S. cerevisiae deletion strains, locus YKR001C, strain vps1, hits give low values 1.07 | S. cerevisiae deletion strains, locus YKR026C, strain gcn3, hits give low values 0.999 | S. cerevisiae deletion strains, locus YKR091W, strain srl3, hits give low values 0.969 | S. cerevisiae deletion strains, locus YLL001W, strain dnm1, hits give low values 0.995 | S. cerevisiae deletion strains, locus YLL026W, hits give low values 0.975 | S. cerevisiae deletion strains, locus YLL041C, strain sdh2, hits give low values 0.978 | S. cerevisiae deletion strains, locus YLR027C, strain aat2, hits give low values 0.996 | S. cerevisiae deletion strains, locus YLR039C, strain RIC1, hits give low values 1.1 | S. cerevisiae deletion strains, locus YLR058C, strain SHM2, hits give low values 1.01 | S. cerevisiae deletion strains, locus YLR102C, strain apc9, hits give low values 1.01 | S. cerevisiae deletion strains, locus YLR113W, strain HOG1, hits give low values 1.01 | S. cerevisiae deletion strains, locus YLR221C, strain rsa3, hits give low values 0.982 | S. cerevisiae deletion strains, locus YLR258W, strain gsy2, hits give low values 0.974 | S. cerevisiae deletion strains, locus YLR262C, strain YPT6 (second series), hits give low values 0.952 | S. cerevisiae deletion strains, locus YLR262C, strain YPT6, hits give low values 1.13 | S. cerevisiae deletion strains, locus YLR268W, strain sec22, hits give low values 1.05 | S. cerevisiae deletion strains, locus YLR320W, strain mms22, hits give low values 0.985 | S. cerevisiae deletion strains, locus YLR330W, strain CHS5, hits give low values 1.01 | S. cerevisiae deletion strains, locus YLR342W, strain FKS1 (second series), hits give low values 1.05 | S. cerevisiae deletion strains, locus YLR342W, strain FKS1, hits give low values 0.985 | S. cerevisiae deletion strains, locus YLR357W, strain rsc2, hits give low values 0.973 | S. cerevisiae deletion strains, locus YLR370C, strain arc18, hits give low values 0.994 | S. cerevisiae deletion strains, locus YLR371W, strain rom2, hits give low values 1.02 | S. cerevisiae deletion strains, locus YLR384C, strain iki3, hits give low values 0.979 | S. cerevisiae deletion strains, locus YLR418C, strain cdc73, hits give low values 0.986 | S. cerevisiae deletion strains, locus YML016C, strain PPZ1, hits give low values 1.02 | S. cerevisiae deletion strains, locus YML032C, strain rad52, hits give low values 0.993 | S. cerevisiae deletion strains, locus YML120C, strain ndi1, hits give low values 0.982 | S. cerevisiae deletion strains, locus YML124C, strain tub3, hits give low values 1 | S. cerevisiae deletion strains, locus YMR058W, strain fet3, hits give low values 0.973 | S. cerevisiae deletion strains, locus YMR078C, strain ctf18, hits give low values 1.01 | S. cerevisiae deletion strains, locus YMR125W, strain sto1, hits give low values 0.968 | S. cerevisiae deletion strains, locus YMR129W, hits give low values 0.986 | S. cerevisiae deletion strains, locus YMR205C, strain PFK2, hits give low values 0.984 | S. cerevisiae deletion strains, locus YMR223W, strain ubp8, hits give low values 0.987 | S. cerevisiae deletion strains, locus YMR231W, strain pep5, hits give low values 0.967 | S. cerevisiae deletion strains, locus YMR263W, strain SAP30, hits give low values 1.02 | S. cerevisiae deletion strains, locus YMR307W, strain GAS1, hits give low values 1.04 | S. cerevisiae deletion strains, locus YNL067W, strain RPL9B, hits give low values 1.01 | S. cerevisiae deletion strains, locus YNL071W, strain lat1, hits give low values 0.982 | S. cerevisiae deletion strains, locus YNL183C, strain NPR1, hits give low values 0.962 | S. cerevisiae deletion strains, locus YNL209W, strain ssb2, hits give low values 0.983 | S. cerevisiae deletion strains, locus YNL233W, strain BNI4, hits give low values 1.03 | S. cerevisiae deletion strains, locus YNL248C, strain rpa49, hits give low values 0.965 | S. cerevisiae deletion strains, locus YNL250W, strain rad50, hits give low values 1.03 | S. cerevisiae deletion strains, locus YNL271C, strain bni1, hits give low values 1.01 | S. cerevisiae deletion strains, locus YNL298W, strain CLA4, hits give low values 1.01 | S. cerevisiae deletion strains, locus YNL307C, strain MCK1, hits give low values 1.02 | S. cerevisiae deletion strains, locus YNL322C, strain KRE1 (second series), hits give low values 0.986 | S. cerevisiae deletion strains, locus YNR049C, strain mso1, hits give low values 0.989 | S. cerevisiae deletion strains, locus YNR052C, strain pop2, hits give low values 1.01 | S. cerevisiae deletion strains, locus YOL012C, strain htz1 0.985 | S. cerevisiae deletion strains, locus YOL147C, strain pex11, hits give low values 0.993 | S. cerevisiae deletion strains, locus YOR001W, strain rrp6, hits give low values 0.993 | S. cerevisiae deletion strains, locus YOR061W, strain CKA2, hits give low values 1.01 | S. cerevisiae deletion strains, locus YOR069W, strain VPS5, hits give low values 1.01 | S. cerevisiae deletion strains, locus YOR070C, strain gyp1, hits give low values 0.996 | S. cerevisiae deletion strains, locus YOR080W, strain dia2, hits give low values 0.99 | S. cerevisiae deletion strains, locus YOR083W, strain WHI5, hits give low values 0.982 | S. cerevisiae deletion strains, locus YOR106W, strain vam3, hits give low values 0.972 | S. cerevisiae deletion strains, locus YOR136W, strain idh2, hits give low values 1.01 | S. cerevisiae deletion strains, locus YOR144C, strain elg1, hits give low values 1 | S. cerevisiae deletion strains, locus YOR184W, strain ser1, hits give low values 1.02 | S. cerevisiae deletion strains, locus YOR231W, strain MKK1, hits give low values 0.981 | S. cerevisiae deletion strains, locus YOR265W, strain rbl2, hits give low values 0.977 | S. cerevisiae deletion strains, locus YOR270C, strain vph1, hits give low values 0.969 | S. cerevisiae deletion strains, locus YOR290C, strain snf2, hits give low values 0.988 | S. cerevisiae deletion strains, locus YOR316C, strain cot1, hits give low values 0.996 | S. cerevisiae deletion strains, locus YPL051W, strain arl3, hits give low values 0.977 | S. cerevisiae deletion strains, locus YPL078C, strain atp4, hits give low values 0.987 | S. cerevisiae deletion strains, locus YPL106C, strain sse1, hits give low values 0.973 | S. cerevisiae deletion strains, locus YPL240C, strain hsp82, hits give low values 0.989 | S. cerevisiae deletion strains, locus YPL241C, strain CIN2, hits give low values 1.01 | S. cerevisiae deletion strains, locus YPL256C, strain CLN2, hits give low values 0.978 | S. cerevisiae deletion strains, locus YPR119W, strain clb2, hits give low values 1 | S. cerevisiae deletion strains, locus YPR141C, strain kar3, hits give low values 1 | S. cerevisiae deletion strains, locus YPR163C, strain tif3, hits give low values 0.995 | S. cerevisiae deletion strains, locus YPR167C, strain met16, hits give low values 0.999 | S. cerevisiae deletion strains, strain wtn01, hits give low values 1.05 | S. cerevisiae strains, strain wild type, hits give low values 1.02
